# G9a inh – qHTS Assay for Inhibitors of Histone Lysine Methyltransferase G9a. Histone-lysine N-methyltransferase EHMT2 (Homo sapiens), Q96KQ7. G9a H3K9 monomethylation, AlphaScreen, 2 h. Potency, µM (series often up to 102 µM), for inactives: top-dose activity, negative = inhibition, actives largely listed as inhibitors. actives 8.8% (n = 350,000). AID 504332, 2011; also: % is scaled to controls: 0 for no effect and ±100 for the full control effect; nearly all actives have a fitted effect of over 75% in size
# Target sequence (Q96KQ7 913-1193 limits assumed): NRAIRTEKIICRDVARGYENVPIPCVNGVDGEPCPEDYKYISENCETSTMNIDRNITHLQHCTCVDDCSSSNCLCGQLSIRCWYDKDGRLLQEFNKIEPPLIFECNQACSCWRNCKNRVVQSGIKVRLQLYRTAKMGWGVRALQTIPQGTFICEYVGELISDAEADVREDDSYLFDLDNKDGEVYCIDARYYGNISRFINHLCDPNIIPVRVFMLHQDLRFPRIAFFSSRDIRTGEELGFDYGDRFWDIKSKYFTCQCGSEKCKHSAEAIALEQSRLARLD
#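 Chemiluminescent proximity detection of H3K9 monomethylation, read after 10 min bead incubation in the dark. Reaction: 20 nM G9a, 500 nM biotin-H3K9 peptide, 20 uM SAM cofactor, 2 h, room temperature, following 15 min enzyme-compound preincubation.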
# BAZ2B block – qHTS Assay for Inhibitors of BAZ2B; Bromodomain adjacent to zinc finger domain protein 2B (Homo sapiens), Q9UIF8; AlphaScreen BAZ2B-H3K14Ac peptide displacement; Potency, µM (titrated, usually from 114 µM), inactives show at the highest dose activity change, negative = inhibition, most hits filed as inhibitors; actives 4.4% (n = 360,000); AID 504333, 2011; also: % is scaled to controls: 0 for no effect and ±100 for the full control effect; nearly all actives have a fitted effect of over 60% in size
#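 AlphaScreen displacement: compounds (up to 110uM) incubated 30 min at room temperature with a preformed 50 nM BAZ2B/50 nM biotinylated H3K14Ac peptide complex in PBS pH 7.4 with Tween-20. Donor and acceptor beads at 10 ug/mL final added, 20 min light-protected before reading.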
# JMJD2A Tudor – qHTS Assay for Inhibitors of JMJD2A-Tudor Domain; AlphaScreen JMJD2A-Tudor / H3K4me3 peptide binding; Potency, µM (top dose mostly 114 µM), for inactives: at the top dose activity change, negative = inhibition, most hits filed as inhibitors; actives 4.4% (n = 390,000); AID 504339, 2011; also: % is scaled to controls: 0 for no effect and ±100 for the full control effect; nearly all actives have a fitted effect of over 50% in size
# HP1b binding inh – HTS for Inhibitors of HP1-beta Chromodomain Interactions with Methylated Histone Tails | Potency, µM (doses to about 114 µM), for the others: at the top dose activity change, negative = inhibition, most hits filed as inhibitors | AlphaScreen HP1-beta / biotin-H3K9me3 peptide binding | AID 540317, 2011 | actives 0.56% (n = 390,000) | Chromobox protein homolog 1 (Homo sapiens), P83916; also: nearly all actives have a fitted effect of over 70% in size
# Target sequence (P83916 whole entry, looked up): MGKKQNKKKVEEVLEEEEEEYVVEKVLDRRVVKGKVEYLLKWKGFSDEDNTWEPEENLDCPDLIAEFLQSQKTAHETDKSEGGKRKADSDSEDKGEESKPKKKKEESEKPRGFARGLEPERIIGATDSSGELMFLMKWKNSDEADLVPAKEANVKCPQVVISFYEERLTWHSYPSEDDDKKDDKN
#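 Compound inhibition of the preformed complex between 50 nM HP1-beta and 50 nM biotinylated H3K9me3 peptide was read by AlphaScreen. Buffer was PBS pH 7.4 with 0.01% Tween-20. Incubations ran 30 min at room temperature, with 10 ug/mL donor/acceptor beads.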
# Sfp PPTase inh – qHTS Assay for Inhibitors of Bacillus subtilis Sfp phosphopantetheinyl transferase (PPTase); Biochemical Sfp PPTase activity, qHTS; Potency, µM, for inactives: largest response in the series, negative = inhibition, actives largely listed as inhibitors; actives 3.5% (n = 310,000);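 also: the enzyme is Sfp with the accession as filed and its product quenches rhodamine fluorescence; 0% = enzyme reaction without inhibitor and -100% = no enzyme wells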
#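 Step 1, compound plus 15 nM Sfp-PPTase, 15 min, room temperature. Step 2, add rhodamine-CoA (5 uM) and BHQ-2-YbbR (12.5 uM). Step 3, read 525/598 nm fluorescence at 0 and 30 min.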
# Numbers without * were called inactive; ? = inconclusive; . = no result shown; [ ] = dose if it differs, or a comment. Sampled rows, rich in hits. Any-hit rate of the full collection: about 12%. Calls follow the shape of the dose curve; as a rule, active = well fitted curve in the direction sought with a large enough effect; inconclusive = small, poorly fitted or top-dose-only effect, or another doubt; inactive = no such curve, though single readings can be large; an effect the other way counts as inactive or inconclusive. Potency is read from the fitted curve at half-maximal effect.
SMILES,G9a inh,BAZ2B block,JMJD2A Tudor,HP1b binding inh,Sfp PPTase inh
CN(C)CCN(C(=O)c1ccc(S(=O)(=O)N2CCCC2)cc1)c1nc2ccc(Br)cc2s1,71µM*,-18%,-24%,35%,-17%
CCCCC(=O)Nc1ccc(C(=O)NNC(=S)NC(=O)c2ccccc2[N+](=O)[O-])cc1,?,-4%,-13%,27%,35µM*
CCOC(=O)CC(=O)CSc1nc2nc(C)cc(C)n2n1,?,1%,-14%,19%,56µM*
CCc1nc(Nc2ccc(OC)cc2OC)c2oc3ccccc3c2n1,-48%,-26%,-35%,61%,-12%
NS(=O)(=O)c1ccc(CNC(=O)c2ccccn2)cc1,5%[59 µM],79µM*,4%[11.4 µM],56%,-13%
O=C(CSc1nnc(CNc2ccc(F)cc2)n1Cc1ccco1)N1CCOCC1,?,9%,-8%[57.1 µM],54%,-10%
O=C(Nc1ccc2c(c1)OCO2)c1ccccn1,1.6µM*,?,4.5µM*,?,.
CC1CCN(S(=O)(=O)c2ccc3c(c2)CCC(=O)N3CC(=O)Nc2cccc(C#N)c2)CC1,3%[12.7 µM],50µM*,-32%,-21%,.
NS(=O)(=O)c1ccc(CCNC(=O)CNC(=O)c2ccc(F)cc2)cc1,2%,6%,-14%,-19%,5%
O=C(Nc1ccc(Cl)c(C(F)(F)F)c1)C(Cc1ccccc1)NS(=O)(=O)c1ccc(Br)s1 (stereo unspecified),-25%[59 µM],-2%,-9%,22%,.
Cc1nc(NC(=O)c2c(-c3ccccc3)c(-c3ccccc3)nn(C)c2=O)sc1C,?,-35%,?,-22%,.
Cc1ccc2c(cnn2C(=O)CCC(=O)NCc2cccc(Cl)c2)c1,45µM*,11%,-15%,29%,-23%
O=c1cnnc(N/N=C/c2ccccn2)[nH]1,32%,8.9µM*,3.2µM*,21%,8%
CCC1Nc2ncnc(N3CCN(c4ccccc4)CC3)c2N(Cc2ccc(C)cc2)C1=O (stereo unspecified),?,?,56µM*,-3%,.
CCN1CCN(C(c2ccc(F)cc2)c2nnnn2Cc2ccc3c(c2)OCO3)CC1 (stereo unspecified),.,-10%,-10%,16%,10%
CC(/C=C/C(=O)c1ccc(C)cc1)=C\c1ccccc1,9%[59 µM],30%,37%,109%,?
COC(=O)c1ccc(NN=Nc2ccc(C)cc2)cc1,7.9µM*,?,32µM*,79µM*,-17%
Cc1ccc(Nc2nc(-c3ccc(S(=O)(=O)N4CCCC4)cc3)cs2)cc1C,45µM*,?,?,0%,-19%
COc1ccc(N2CCN(c3nc4ccccc4n4c(C)nnc34)CC2)cc1,-8%[59 µM],-2%,-6%,21%,.
S=c1[nH]cc(-c2ccccc2)n1-c1ccccc1Cl,?,-38%,50µM*,-1%,?
O=C(CSc1nnc(-c2ccccc2Cl)o1)N1CCCCC1,?,-6%,-11%,55%,7%
C/C(Cn1cnc([N+](=O)[O-])n1)=N\NC(=O)c1ccc(F)cc1,20µM*,-2%,-16%,37%,10%
CCCNC(=O)c1ccc(N2CCC3(CC2)CC(c2ccccc2)=NO3)c(NC(=O)c2cccc(OC)c2)c1,45µM*,?,56µM*,23%,13%
O=C(O)CCCNc1cc(N2CCN(C(=O)c3ccco3)CC2)c2noc3c2c1C(=O)c1ccccc1-3,10µM*,18µM*,35µM*,35µM*,-3%
O=C(NC(=S)Nc1ccccc1)c1ccc(Br)o1,?,-30%,-10%,-4%,3%
SMILES,G9a inh,BAZ2B block,JMJD2A Tudor,HP1b binding inh,Sfp PPTase inh
S=c1[nH]nc(-c2cccnc2)n1/N=C/C=C/c1ccco1,.,45µM*,20µM*,35%,16µM*
CCOc1ccc(N2CC(NC(=O)/C=C\c3ccc4c(c3)OCO4)CC2=O)cc1 (stereo unspecified),4%[59 µM],6%,2%,30%,.
Cc1ccccc1N1C(S)=C(C#N)C(=O)NC1c1ccco1 (stereo unspecified),.,?,-25%,23%,13µM*
CC(C)C[C@@H](CC(=O)N[C@@H](CCC(=O)O)CC(=O)O)NC(=O)[C@@H]1CCCC[C@H]1NC(=O)C[C@@H](NC(=O)C[C@H](Cc1ccccc1)NC(=O)[C@@H]1CCCC[C@H]1N)C(C)C,.,.,.,.,5%
CCCc1nnc(SCC(=O)NC2CCCCC2)n1CCOC,-3%,-20%,-9%,6%,-3%
O=C(O)c1nccnc1C(=O)Nc1ccc(Oc2c(Cl)cccc2Cl)nc1,.,?,-23%,14%,?
CCc1cccc(-n2c(=O)c3cccnc3n2CC(=O)Nc2ccccc2C(=O)OC)c1,5%[59 µM],5%,12%,29%,.
COC(=O)c1ccccc1NC(=O)CCS(=O)(=O)c1ccc(Br)cc1,2.2µM*,2µM*,4µM*,3.2µM*,1%
CN(C)N1C(=O)/C(=C/c2ccco2)SC1=Nc1ccccc1,.,.,-29%,-11%,.
C=C(C)C(=O)Oc1ccc(N=Nc2ccc(C)cc2)ccc1=O,.,.,3.5µM*,10µM*,.
COC(=O)CSC1=NS(=O)(=O)c2ccccc21,1.4µM*,-21%,16µM*,-17%,3.5µM*
CCOC(=O)N1CCN(c2c(NCCCN(CC)c3cccc(C)c3)c(=O)c2=O)CC1,14µM*,1%,-24%,-17%,-2%
COc1ccccc1NC(=O)CN1CCSc2ccccc21,?,-1%,-27%,5%,-13%
CC(C)(C)N1CSC(=S)N(Cc2ccccc2)C1,?,-12%,-2%,19%,-8%
CCOC(=O)N1CCN(C(=O)c2noc3c2COc2ccccc2-3)CC1,?,-6%,-23%,39%,-2%
OC(CNCc1ccco1)Cn1c2ccc(Br)cc2c2cc(Br)ccc21 (stereo unspecified),-1%[59 µM],-35%,-23%,8%,20µM*
C#CCOCCOCCOCCNc1nc(N2CCN(C(=O)C([C@@H](C)CC)n3cc(C(N)COC(=O)C(F)(F)F)nn3)CC2)nc(N2CCN(C(=O)[C@H](CCC(=O)O)n3cc(C(N)CC(C)C)nn3)CC2)n1 (stereo partly specified),.,.,63µM*,42%,.
CCOC(=O)c1[nH]c(C)c(CCC(=O)Nc2c(C)cc(C)cc2C)c1C,8%[59 µM],2%,-11%,5%[57 µM],.
COc1cccc(CNC(=O)C(Cc2ccccc2)NS(=O)(=O)c2ccc3c(c2)CCN3C(C)=O)c1 (stereo unspecified),-24%[59 µM],.,0%,36%,.
CCC(C(=O)Nc1cc(-c2cn3cccnc3n2)ccc1C)c1ccccc1 (stereo unspecified),8%[59 µM],3%,22µM*,29%[57 µM],.
CCN(CC(=O)Nc1c(F)cccc1F)C(=O)/C=C/c1ccc2ccccc2n1,7.1µM*,8.9µM*,3.5µM*,-89%,.
C=CCn1c(-c2ccccc2)c[nH]c1=S,?,-34%,7.9µM*,?,79µM*
C#CCOCCOCCOCCNc1nc(N2CCN(C(=O)C([C@@H](C)CC)n3cc(C(N)Cc4ccc(O)cc4)nn3)CC2)nc(N2CCN(C(=O)[C@H](CCC(=O)O)n3cc(C(N)CC(C)C)nn3)CC2)n1 (stereo partly specified),?,50µM*,56µM*,53%,8%
CS(=O)(=O)Nc1ccc([N+](=O)[O-])cc1OC1CCCCC1,25%[59 µM],.,.,.,3%
O=C(NC1CCCCC1)Sc1ccc(Cl)cc1,?,57%,110%,69%,28µM*

# Bioassay records as filed in PubChem.
